This is a sample that favours compounds with a hit; in the whole collection about 2.3% have one here.
ATXN2 expr inh = reduces ATXN2 reporter expression in HEK-293 cells. HEK-293 ATXN2-luciferase reporter, luminescence, 24 h. Potency, µM (series often up to 57 µM), most hits filed as inhibitors. actives 0.72% (n = 360,000). AID 1745845; also: nearly all actives have a fitted effect of over 55% in size
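ATXN2-luciferase reporter cells (luciferase flanked by upstream and downstream ATXN2 gene portions) were treated 24 h at 37 °C with compounds at up to 57 uM. SteadyGlo luminescence gave expression; GF-AFC fluorescence gave viability.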
TGFb inhibitor = blocks TGF-b signaling. AID 588855. actives 1.2% (n = 410,000). HepG2 CAGA-GFP TGF-b/SMAD3 reporter, GFP fluorescence, 18 h; TGF-beta stimulated, 500 pg/mL final. Potency, µM (titrated, usually from 46.1 µM), usual class: inhibitors; also: nearly all actives have a fitted effect of over 65% in size
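Inhibition was scored as loss of TGF-beta-induced (500 pg/mL final, 18 hours, 37 degrees C) GFP in HEPG2 cells carrying a CAGA-GFP reporter, in DMEM with 1% FBS. Well GFP was summed per cell; Activity was normalised to unstimulated and stimulated DMSO wells, then concentration-response fitting.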
HepG2 tox-1 = HepG2 cytotoxicity, counter-screen for TGF-b inhibitors. AID 588856. actives 0.76% (n = 410,000). Potency, µM (doses to about 46.1 µM), usual class: cytotoxic. HepG2 CAGA-GFP viability, ATP luminescence, 18 h
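HepG2 CAGA-GFP cells (1000/well, DMEM with 1% FBS) received compound, then TGF-beta at 500 pg/mL final, and were incubated 18 hours at 37 degrees C. Viability was read by CellTiter-Glo luminescence. Media-only wells were set as complete cell-killing and DMSO as no toxicity.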
S2 tox = reduces viability in counter-screen for ATXN expression inhibitors | AID 651635 | S2 cells (HEK-293 line with an ATXN2-luciferase reporter) viability, CellTiter-Fluor protease fluorescence, 24 h | actives 0.49% (n = 400,000) | Potency, µM (titrated, usually from 56.7 µM), usual class: cytotoxic; also: nearly all actives have a fitted effect of over 40% in size
TGFb CAGA inh = TGF-b pathway inhibition, cherry-pick retest; actives 63% (n = 1,600); Potency, µM (titrated, usually from 46.1 µM), usual class: inhibitors; shares compounds with TGFb inhibitor; HepG2 CAGA-GFP TGF-b reporter, GFP fluorescence, 18 h; cells stimulated with TGF-beta, 500 pg/mL; also: nearly all actives have a fitted effect of over 65% in size
HepG2 tox-2 = HepG2 cytotoxicity, TGF-b inhibitor counterscreen; shares compounds with TGFb inhibitor; HepG2 CAGA-GFP viability, ATP luminescence, 18 h; cells stimulated with TGF-beta, 500 pg/mL; AID 720535; actives 27% (n = 1,600); Potency, µM (doses to about 46.1 µM), most hits filed as inhibitors; also: nearly all actives have a fitted effect of over 70% in size
CCL64 TGFb inh = blocks TGF-b signaling in CCL64 reporter cells; shares compounds with TGFb inhibitor; CCL64 CAGA-GFP reporter, TGF-b stimulated, GFP fluorescence, 18 h; Potency, µM (top dose mostly 46.1 µM), usual class: inhibitors; actives 41% (n = 1,600); AID 720536; also: nearly all actives have a fitted effect of over 65% in size
TGFb COP inh = blocks TGF-b signaling in HepG2 COP reporter | shares compounds with TGFb inhibitor | HepG2 COP-GFP TGF-b reporter, GFP fluorescence, 18 h; cells stimulated by added recombinant TGF-beta | Potency, µM (highest dose often 46.1 µM), most hits filed as inhibitors | actives 3% (n = 1,600); also: nearly all actives have a fitted effect of over 70% in size
Each line names hits and unclear results; the compound was inactive in the other large screens (follow-up assays come after a bar, where shown); ! = not active in a repeat. Calls follow the shape of the dose curve; as a rule, active = well fitted curve in the direction sought with a large enough effect; inconclusive = small, poorly fitted or top-dose-only effect, or another doubt; inactive = no such curve, though single readings can be large; an effect the other way counts as inactive or inconclusive.

CC(=O)Nc1ccc(NC(=O)COc2c(C)cc(Br)cc2C)cc1	none
CCCN1Cc2cccc(C(=O)NCCc3cccc(C)c3)c2C1=O	none (no result: ATXN2 expr inh)
COc1cccc(NC(=O)Nc2nc(SC(C)(C)C)ns2)c1	ATXN2 expr inh inconclusive, TGFb inhibitor 6.31µM, S2 tox inconclusive | TGFb CAGA inh 10.3µM | HepG2 tox-2 inconclusive | CCL64 TGFb inh 8.2µM | TGFb COP inh inactive
O=C1N(c2ccccc2)C[C@@H]2C[C@@H](c3cc4ccccc4o3)N3CCC[C@@]123	ATXN2 expr inh 0.299µM, TGFb inhibitor 0.126µM, S2 tox inconclusive | TGFb CAGA inh 0.058µM | HepG2 tox-2 inconclusive | CCL64 TGFb inh 0.581µM | TGFb COP inh inactive
CN1CCN(S(=O)(=O)c2ccc(Sc3nc4ccccc4[nH]3)c3nsnc23)CC1	TGFb inhibitor 10µM | TGFb CAGA inh inactive | HepG2 tox-2 inactive | CCL64 TGFb inh inactive | TGFb COP inh inactive
Nc1nc(NCc2ccc(F)cc2)c2[nH]cnc2n1	none (no result: ATXN2 expr inh, S2 tox)
CN(C)CCCN(C(=O)c1ccc(S(=O)(=O)N(C)C)cc1)c1nc2cc3c(cc2s1)OCO3	none
O=C(Oc1c(CN2CCOCC2)cc(Cl)c2cccnc12)c1cccs1	ATXN2 expr inh inconclusive, TGFb inhibitor 7.08µM, S2 tox inconclusive | TGFb CAGA inh inconclusive | HepG2 tox-2 inconclusive | CCL64 TGFb inh 16.4µM | TGFb COP inh inactive
Cc1cc(N(C)C)cc(C)c1/C=C/c1ccnc2ccccc12	TGFb inhibitor inconclusive (no result: ATXN2 expr inh, S2 tox)
Cc1cc(C)nc(/N=C(\N)Nc2ccccc2-c2ccccc2)n1	ATXN2 expr inh inconclusive, TGFb inhibitor 10µM | TGFb CAGA inh inconclusive | HepG2 tox-2 inconclusive | CCL64 TGFb inh inconclusive | TGFb COP inh inactive
Cc1ccc(N=Nc2c(O)n(CN3CCOCC3)c3ccccc23)cc1	none
CCC(C)Sc1ccc(-c2nc3ccc(C)cn3c2NCc2ccccc2)cc1OC (stereo not drawn)	ATXN2 expr inh inconclusive, TGFb inhibitor inconclusive, S2 tox inconclusive
O=C(Nc1ccc(F)c(Cl)c1)C1Cc2c(-c3ccc(Cl)cc3)ccnc2O1 (stereo not drawn)	ATXN2 expr inh inconclusive, TGFb inhibitor 15.8µM, S2 tox inconclusive | TGFb CAGA inh 10.3µM | HepG2 tox-2 inconclusive | CCL64 TGFb inh 18.4µM | TGFb COP inh inactive
C/C=C1\COC(C(=O)NCc2ccccc2)(C(F)(F)F)C=C1C=C1CCCCC1 (stereo not drawn)	TGFb inhibitor 11.2µM | TGFb CAGA inh inconclusive | HepG2 tox-2 inactive | CCL64 TGFb inh inconclusive | TGFb COP inh inactive
COc1cccc(/C=N/NC(=O)c2ccncc2)c1OC(=O)c1ccc(Br)cc1	ATXN2 expr inh inconclusive, TGFb inhibitor inconclusive, S2 tox inconclusive | TGFb CAGA inh inconclusive | HepG2 tox-2 inactive | CCL64 TGFb inh inconclusive | TGFb COP inh inactive
Cc1cnc(-n2ncc(C(=O)NCCCc3ccncc3)c2C)nc1-c1ccc(F)cc1	none (no result: ATXN2 expr inh, TGFb inhibitor, HepG2 tox-1)
O=C(Oc1c(Cl)cc(Cl)c2cccnc12)c1cccs1	ATXN2 expr inh inconclusive, TGFb inhibitor 3.55µM, S2 tox inconclusive | TGFb CAGA inh 20.6µM | HepG2 tox-2 inconclusive | CCL64 TGFb inh inconclusive | TGFb COP inh inactive
